In PubChem BioAssay AID1159580 (chemical genetic matrix, 2015):
Where “and” joins values, the source holds several entries; their conditions need not be identical. Equal values may be shown once. The campaign covered roughly 5,500 compounds. About 2,000 (36%) were called active. Inconclusive results (about 18%) are left out. Rule as the data show it: active = normalized growth mostly below about 0.91 (no sharp cut-off); inconclusive = no clear call, values can overlap the other calls; inactive = mostly above about 0.92. The list shows a part of the results.

Experiment: chemical genetic growth profiling, strain panel (AID 1159580);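 also: tested at 20 µM; growth read once vehicle control cultures reached saturation at 30 °C; 1 = growth at the plate median or of vehicle wells; lower values mean less growth of the strain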
Settings: S. cerevisiae deletion strains, growth OD

Measured: normalized growth

S=c1[nH]c2ccccc2s1
1 (inactive) and 0.821 (active): locus YHR030C, strain SLT2, stronger effect = lower value
inactive: locus YAL013W, strain DEP1, stronger effect = lower value 1 | locus YAL021C, strain ccr4, stronger effect = lower value 0.941 | locus YAL030W, strain snc1, stronger effect = lower value 0.992 | locus YBL061C, strain skt5, stronger effect = lower value 0.986 | locus YBR009C, strain hhf1, stronger effect = lower value 0.972 | locus YBR021W, strain FUR4, stronger effect = lower value 1.06 | locus YBR023C, strain chs3, stronger effect = lower value 1.01 | locus YBR171W, strain sec66, stronger effect = lower value 0.965 | locus YBR229C, strain ROT2, stronger effect = lower value 0.989 | locus YBR231C, strain swc5, stronger effect = lower value 0.946 | locus YBR279W, strain paf1, stronger effect = lower value 0.982 | locus YCL011C, strain gbp2, stronger effect = lower value 0.966 | locus YCL016C, strain dcc1, stronger effect = lower value 1.02 | locus YCL029C, strain bik1, stronger effect = lower value 0.989 | locus YCL069W, strain vba3, stronger effect = lower value 0.983 | locus YCR088W, strain abp1, stronger effect = lower value 0.981 | locus YDL005C, strain med2, stronger effect = lower value 0.996 | locus YDL035C, strain GPR1, stronger effect = lower value 0.948 | locus YDL040C, strain nat1, stronger effect = lower value 0.983 | locus YDL074C, strain BRE1, stronger effect = lower value 0.975 | locus YDL101C, strain DUN1, stronger effect = lower value 0.99 | locus YDL134C, strain PPH21, stronger effect = lower value 0.985 | locus YDL185W, strain tfp1, stronger effect = lower value 0.979 | locus YDL192W, strain arf1, stronger effect = lower value 0.985 | locus YDR001C, strain nth1, stronger effect = lower value 0.992 | locus YDR069C, strain doa4, stronger effect = lower value 0.951 | locus YDR101C, strain arx1, stronger effect = lower value 1.01 | locus YDR150W, strain NUM1, stronger effect = lower value 0.986 | locus YDR159W, strain sac3, stronger effect = lower value 0.992 | locus YDR162C, strain NBP2, stronger effect = lower value 0.986 | locus YDR297W, strain sur2, stronger effect = lower value 0.97 | locus YDR318W, strain mcm21, stronger effect = lower value 0.996 | locus YDR334W, strain swr1, stronger effect = lower value 0.972 | locus YDR335W, strain msn5, stronger effect = lower value 0.984 | locus YDR388W, stronger effect = lower value 0.987 | locus YDR392W, strain spt3, stronger effect = lower value 0.879 | locus YDR502C, strain sam2, stronger effect = lower value 1 | locus YEL003W, strain gim4, stronger effect = lower value 0.952 | locus YEL037C, strain rad23, stronger effect = lower value 0.975 | locus YEL061C, strain CIN8 (second series), stronger effect = lower value 0.973 | locus YEL061C, strain CIN8, stronger effect = lower value 1.01 | locus YER015W, strain faa2, stronger effect = lower value 0.965 | locus YER016W, strain bim1, stronger effect = lower value 0.987 | locus YER110C, stronger effect = lower value 0.998 | locus YER111C, strain swi4, stronger effect = lower value 0.979 | locus YER155C, strain BEM2 (second series), stronger effect = lower value 0.986 | locus YER155C, strain BEM2, stronger effect = lower value 0.986 | locus YER167W, strain BCK2, stronger effect = lower value 1.02 | locus YFR010W, strain ubp6, stronger effect = lower value 0.95 | locus YGL078C, strain dbp3, stronger effect = lower value 1.02 | locus YGL086W, strain mad1, stronger effect = lower value 0.965 | locus YGL167C, strain pmr1, stronger effect = lower value 0.995 | locus YGL173C, strain kem1, stronger effect = lower value 0.91 | locus YGL227W, strain vid30, stronger effect = lower value 0.996 | locus YGL240W, strain doc1, stronger effect = lower value 0.923 | locus YGL248W, strain PDE1, stronger effect = lower value 0.991 | locus YGL253W, strain hxk2, stronger effect = lower value 0.938 | locus YGR078C, strain PAC10, stronger effect = lower value 0.958 | locus YGR135W, strain pre9, stronger effect = lower value 0.964 | locus YHR013C, strain ard1, stronger effect = lower value 1.02 | locus YHR079C, strain IRE1 (second series), stronger effect = lower value 1.01 | locus YHR094C, strain hxt1, stronger effect = lower value 1.02 | locus YHR129C, strain ARP1, stronger effect = lower value 0.992 | locus YHR142W, strain chs7, stronger effect = lower value 1.01 | locus YHR200W, strain rpn10, stronger effect = lower value 1.01 | locus YIL066C, strain RNR3, stronger effect = lower value 0.986 | locus YIL073C, strain SPO22, stronger effect = lower value 0.844 | locus YIL125W, strain kgd1, stronger effect = lower value 1.01 | locus YIR030C, strain dcg1, stronger effect = lower value 1.01 | locus YJL092W, strain hpr5, stronger effect = lower value 0.984 | locus YJL095W, strain BCK1 (second series), stronger effect = lower value 0.975 | locus YJL115W, strain asf1, stronger effect = lower value 0.983 | locus YJL129C, strain trk1, stronger effect = lower value 0.966 | locus YJL134W, strain LCB3, stronger effect = lower value 1 | locus YJL154C, strain vps35, stronger effect = lower value 0.983 | locus YJL164C, strain tpk1, stronger effect = lower value 1 | locus YJL166W, strain qcr8, stronger effect = lower value 0.962 | locus YJL168C, strain set2, stronger effect = lower value 0.996 | locus YJL187C, strain SWE1 (second series), stronger effect = lower value 0.964 | locus YJR043C, strain POL32, stronger effect = lower value 1 | locus YJR075W, strain HOC1, stronger effect = lower value 1.02
0.99 (inactive) and 0.818 (active): locus YJL095W, strain BCK1, stronger effect = lower value
active: locus YAL026C, strain drs2, stronger effect = lower value 0.891 | locus YDR137W, strain rgp1, stronger effect = lower value 0.808 | locus YDR195W, strain ref2 1.18 [resistant] | locus YGR229C, strain SMI1, stronger effect = lower value 0.804 | locus YGR252W, strain gcn5, stronger effect = lower value 0.691 | locus YHR027C, strain rpn1, stronger effect = lower value 0.903 | locus YHR079C, strain IRE1, stronger effect = lower value 0.78 | locus YJR066W, strain TOR1, stronger effect = lower value 0.732
